Experimental findings from publication PMC7862700, “An all-to-all approach to the identification of sequence-specific readers for epigenetic DNA modifications on cytosine” are described below.

Test in all cases: DAPPL (digital affinity profiling via proximity ligation, sequencing); 10 mM Tris-HCl pH 7.5, 50 mM NaCl, 1 mM DTT, 4% glycerol, room temperature, 30 min; GST-TFs on glutathione beads, 16-mer random dsDNA library, 0.1% formaldehyde crosslink after washing; high values mean tight binding
For one assay, the target named is T1, FEV (Homo sapiens, UniProt Q99581 1-238).
T1 sequence: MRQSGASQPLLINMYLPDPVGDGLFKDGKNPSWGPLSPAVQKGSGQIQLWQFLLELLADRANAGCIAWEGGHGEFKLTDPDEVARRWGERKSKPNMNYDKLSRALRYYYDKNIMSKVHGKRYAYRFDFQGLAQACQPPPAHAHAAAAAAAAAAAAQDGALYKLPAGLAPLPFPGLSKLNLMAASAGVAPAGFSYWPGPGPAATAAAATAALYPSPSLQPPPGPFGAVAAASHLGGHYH
Particulars: protein: recombinant; tags: N-terminal GST; dsDNA, one strand shown. In short, it runs like this: (§1)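 Beads coated with glutathione captured GST-fused human transcription factors that had been expressed in yeast, and the factors were then given DNA barcodes and pooled with a tag-only sample. The pools were incubated with 200 nmole of a random double-stranded 16-mer DNA library in Tris/NaCl/DTT/glycerol buffer for 30 min at room temperature, washed, crosslinked with 0.1% formaldehyde and proximity-ligated with BsaI/T4 ligase at 37 °C for 1 h. PCR amplification and Illumina NextSeq500 sequencing came last. Binding signal is each hexamer's read frequency for a factor divided by its frequency for the tag-only sample.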

Another assay concerns the target ETV5 (Homo sapiens, UniProt P41161 1-510). To be noted: protein: recombinant; tags: N-terminal GST; dsDNA, one strand shown. In short, it runs like this:
as §1

A further assay concerns the target HSF1 (Homo sapiens, UniProt Q00613 1-529). Particulars: protein: recombinant; tags: N-terminal GST; chain copies: 3; dsDNA, one strand shown. In short, it runs like this: as §1
Another assay addresses T2, SPIC (Homo sapiens, UniProt Q8N5J4 1-248).
T2 sequence: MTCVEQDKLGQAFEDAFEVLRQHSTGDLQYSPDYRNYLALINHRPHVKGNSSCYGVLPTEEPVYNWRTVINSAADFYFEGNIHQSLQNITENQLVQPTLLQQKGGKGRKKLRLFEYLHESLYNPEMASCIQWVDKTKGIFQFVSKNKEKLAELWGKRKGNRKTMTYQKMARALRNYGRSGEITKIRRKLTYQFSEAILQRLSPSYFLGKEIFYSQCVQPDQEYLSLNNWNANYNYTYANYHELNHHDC
Particulars: protein: recombinant; tags: N-terminal GST; dsDNA, one strand shown. In short, it runs like this:
as §1

The target of the next assay is ELF4 (Homo sapiens, UniProt Q99607 1-663). To be noted: protein: recombinant; tags: N-terminal GST; dsDNA, one strand shown. In short, it runs like this: as §1
Sequence of ELF4 (Q99607 whole entry): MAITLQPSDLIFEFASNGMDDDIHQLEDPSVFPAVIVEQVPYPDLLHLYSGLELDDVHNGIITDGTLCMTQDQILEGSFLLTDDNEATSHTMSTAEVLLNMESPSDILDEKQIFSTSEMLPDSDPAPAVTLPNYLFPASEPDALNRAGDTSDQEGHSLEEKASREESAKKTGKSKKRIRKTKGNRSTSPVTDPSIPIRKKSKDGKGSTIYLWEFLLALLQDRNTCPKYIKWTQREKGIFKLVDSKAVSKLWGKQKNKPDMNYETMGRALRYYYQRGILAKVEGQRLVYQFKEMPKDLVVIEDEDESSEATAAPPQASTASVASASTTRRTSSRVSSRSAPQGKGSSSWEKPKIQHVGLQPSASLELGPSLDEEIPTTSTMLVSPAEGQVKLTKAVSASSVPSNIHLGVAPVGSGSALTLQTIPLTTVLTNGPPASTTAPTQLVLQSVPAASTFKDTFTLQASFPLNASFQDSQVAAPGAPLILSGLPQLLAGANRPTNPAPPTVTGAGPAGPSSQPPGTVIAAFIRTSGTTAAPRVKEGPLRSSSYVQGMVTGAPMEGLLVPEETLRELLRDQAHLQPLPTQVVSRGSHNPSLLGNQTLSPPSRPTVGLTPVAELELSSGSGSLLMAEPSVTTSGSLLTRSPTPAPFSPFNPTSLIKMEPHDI
The next assay concerns the target T3, ELK4 (Homo sapiens, UniProt P28324-2 1-405).
T3 sequence: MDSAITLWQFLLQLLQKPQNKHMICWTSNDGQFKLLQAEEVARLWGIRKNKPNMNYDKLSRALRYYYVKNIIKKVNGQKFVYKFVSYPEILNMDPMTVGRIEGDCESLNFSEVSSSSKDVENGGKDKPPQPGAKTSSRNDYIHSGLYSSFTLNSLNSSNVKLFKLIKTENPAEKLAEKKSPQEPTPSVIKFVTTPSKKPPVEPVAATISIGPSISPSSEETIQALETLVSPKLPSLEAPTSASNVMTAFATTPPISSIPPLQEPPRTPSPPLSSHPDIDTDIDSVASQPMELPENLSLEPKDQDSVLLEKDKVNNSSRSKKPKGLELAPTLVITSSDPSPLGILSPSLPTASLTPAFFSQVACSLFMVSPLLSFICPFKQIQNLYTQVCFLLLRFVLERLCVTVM
Particulars: protein: recombinant; tags: N-terminal GST; dsDNA, one strand shown. In short, it runs like this:
as §1

The next assay concerns the target T4, ETV2 (Homo sapiens, UniProt O00321 1-342).
T4 sequence: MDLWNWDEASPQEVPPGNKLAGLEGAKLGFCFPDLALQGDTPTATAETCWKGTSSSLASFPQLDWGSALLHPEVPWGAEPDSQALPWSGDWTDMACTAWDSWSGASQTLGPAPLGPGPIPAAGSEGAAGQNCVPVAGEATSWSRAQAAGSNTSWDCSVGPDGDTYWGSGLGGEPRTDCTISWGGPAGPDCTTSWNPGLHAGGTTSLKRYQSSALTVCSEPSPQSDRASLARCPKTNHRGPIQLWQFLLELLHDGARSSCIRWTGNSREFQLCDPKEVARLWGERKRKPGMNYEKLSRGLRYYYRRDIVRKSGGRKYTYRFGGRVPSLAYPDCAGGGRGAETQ
Particulars: protein: recombinant; tags: N-terminal GST; dsDNA, one strand shown. In short, it runs like this:
as §1

In another assay the target is T5, ELF3 (Homo sapiens, UniProt P78545 1-371).
T5 sequence: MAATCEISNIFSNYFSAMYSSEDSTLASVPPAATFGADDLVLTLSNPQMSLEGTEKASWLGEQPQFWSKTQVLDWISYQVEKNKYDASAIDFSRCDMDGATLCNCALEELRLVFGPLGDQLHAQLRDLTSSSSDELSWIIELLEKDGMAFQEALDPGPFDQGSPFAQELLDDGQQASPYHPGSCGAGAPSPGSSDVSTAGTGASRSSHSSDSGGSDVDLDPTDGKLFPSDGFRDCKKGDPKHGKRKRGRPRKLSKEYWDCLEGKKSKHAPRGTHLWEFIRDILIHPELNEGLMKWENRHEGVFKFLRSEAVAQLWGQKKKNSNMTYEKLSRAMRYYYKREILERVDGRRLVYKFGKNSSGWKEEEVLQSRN
Particulars: protein: recombinant; tags: N-terminal GST; dsDNA, one strand shown. In short, it runs like this:
as §1

The target of a further assay is CRX (Homo sapiens, UniProt O43186 1-299). Particulars: protein: recombinant; tags: N-terminal GST; dsDNA, one strand shown. In short, it runs like this: as §1
Sequence of CRX (O43186 whole entry): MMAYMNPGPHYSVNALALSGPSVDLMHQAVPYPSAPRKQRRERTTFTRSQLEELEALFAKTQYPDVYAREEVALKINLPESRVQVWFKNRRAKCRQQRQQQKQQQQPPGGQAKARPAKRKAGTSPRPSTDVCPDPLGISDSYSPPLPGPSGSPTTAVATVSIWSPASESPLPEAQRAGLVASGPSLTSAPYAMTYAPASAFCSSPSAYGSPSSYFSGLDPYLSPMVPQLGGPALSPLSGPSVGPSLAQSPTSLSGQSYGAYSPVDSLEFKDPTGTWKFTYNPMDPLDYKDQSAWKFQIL
For a further assay, the target named is ETV1 (Homo sapiens, UniProt P50549 1-477). Particulars: protein: recombinant; tags: N-terminal GST; dsDNA, one strand shown. In short, it runs like this:
as §1

A further assay concerns the target T6, ERF (Homo sapiens, UniProt P50548 1-548).
T6 sequence: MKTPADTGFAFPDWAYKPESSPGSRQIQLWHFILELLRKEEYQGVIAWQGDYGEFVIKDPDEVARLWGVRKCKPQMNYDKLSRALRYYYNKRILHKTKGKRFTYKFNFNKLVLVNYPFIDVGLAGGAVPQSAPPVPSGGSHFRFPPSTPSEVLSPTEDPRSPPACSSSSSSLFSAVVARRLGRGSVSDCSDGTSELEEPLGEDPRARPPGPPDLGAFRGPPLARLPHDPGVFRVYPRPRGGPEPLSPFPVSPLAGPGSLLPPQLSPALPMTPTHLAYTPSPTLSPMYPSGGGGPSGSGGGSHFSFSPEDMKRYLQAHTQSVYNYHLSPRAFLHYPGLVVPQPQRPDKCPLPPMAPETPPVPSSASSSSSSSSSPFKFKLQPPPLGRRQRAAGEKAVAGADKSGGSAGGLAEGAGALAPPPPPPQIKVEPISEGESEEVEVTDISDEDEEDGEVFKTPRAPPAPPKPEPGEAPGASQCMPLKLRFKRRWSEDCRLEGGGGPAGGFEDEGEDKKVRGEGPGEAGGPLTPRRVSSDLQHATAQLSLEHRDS
To be noted: protein: recombinant; tags: N-terminal GST; dsDNA, one strand shown. In short, it runs like this:
as §1

The next assay deals with T7, ETV3L (Homo sapiens, UniProt Q6ZN32 1-361).
T7 sequence: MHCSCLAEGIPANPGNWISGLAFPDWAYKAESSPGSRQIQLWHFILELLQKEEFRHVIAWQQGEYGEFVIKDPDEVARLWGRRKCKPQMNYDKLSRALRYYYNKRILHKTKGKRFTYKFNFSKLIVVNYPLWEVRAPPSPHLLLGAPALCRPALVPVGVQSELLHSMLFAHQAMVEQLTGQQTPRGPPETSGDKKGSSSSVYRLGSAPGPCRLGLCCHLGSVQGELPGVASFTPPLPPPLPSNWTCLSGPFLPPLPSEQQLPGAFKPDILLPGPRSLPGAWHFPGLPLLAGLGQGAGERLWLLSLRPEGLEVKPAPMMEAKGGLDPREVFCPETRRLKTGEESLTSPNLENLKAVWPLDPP
To be noted: protein: recombinant; tags: N-terminal GST; dsDNA, one strand shown. In short, it runs like this: as §1

Another assay addresses T8, ETS2 (Homo sapiens, UniProt P15036 1-469).
T8 sequence: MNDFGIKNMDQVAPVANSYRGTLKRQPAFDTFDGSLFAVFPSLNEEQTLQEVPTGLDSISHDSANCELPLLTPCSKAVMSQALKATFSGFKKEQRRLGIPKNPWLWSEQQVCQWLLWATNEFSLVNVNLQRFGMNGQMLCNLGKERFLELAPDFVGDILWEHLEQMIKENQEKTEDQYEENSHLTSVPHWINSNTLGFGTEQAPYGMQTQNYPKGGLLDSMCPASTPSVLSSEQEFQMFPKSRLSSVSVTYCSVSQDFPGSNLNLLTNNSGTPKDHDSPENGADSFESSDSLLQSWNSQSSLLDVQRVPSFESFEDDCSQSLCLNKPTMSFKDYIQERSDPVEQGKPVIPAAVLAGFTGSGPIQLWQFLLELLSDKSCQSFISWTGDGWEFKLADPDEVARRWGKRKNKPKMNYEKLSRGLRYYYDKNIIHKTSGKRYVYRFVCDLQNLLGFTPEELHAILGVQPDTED
To be noted: protein: recombinant; tags: N-terminal GST; dsDNA, one strand shown. In short, it runs like this:
as §1

A further assay deals with T9, SPDEF (Homo sapiens, UniProt O95238 1-335).
T9 sequence: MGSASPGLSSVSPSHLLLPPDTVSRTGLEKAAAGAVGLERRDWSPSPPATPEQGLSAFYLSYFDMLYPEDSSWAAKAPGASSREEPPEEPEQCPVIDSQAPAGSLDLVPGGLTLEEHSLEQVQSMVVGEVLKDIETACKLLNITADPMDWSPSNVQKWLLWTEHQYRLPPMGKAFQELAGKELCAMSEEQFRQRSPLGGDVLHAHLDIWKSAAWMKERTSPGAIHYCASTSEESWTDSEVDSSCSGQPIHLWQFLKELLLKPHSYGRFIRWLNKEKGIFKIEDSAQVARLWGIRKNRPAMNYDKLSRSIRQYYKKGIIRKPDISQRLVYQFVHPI
To be noted: protein: recombinant; tags: N-terminal GST; dsDNA, one strand shown. In short, it runs like this: as §1

Another assay concerns the target T10, ETV7 (Homo sapiens, UniProt Q9Y603 1-341).
T10 sequence: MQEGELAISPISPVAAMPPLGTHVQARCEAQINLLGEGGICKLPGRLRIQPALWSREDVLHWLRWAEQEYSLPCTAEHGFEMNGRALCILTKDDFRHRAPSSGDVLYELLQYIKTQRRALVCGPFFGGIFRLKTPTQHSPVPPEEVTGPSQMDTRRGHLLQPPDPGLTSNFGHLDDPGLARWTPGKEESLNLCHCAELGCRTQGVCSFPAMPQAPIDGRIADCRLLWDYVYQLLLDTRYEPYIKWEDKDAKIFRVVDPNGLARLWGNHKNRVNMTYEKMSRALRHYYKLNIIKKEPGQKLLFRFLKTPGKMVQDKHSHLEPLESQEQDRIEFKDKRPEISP
Particulars: protein: recombinant; tags: N-terminal GST; dsDNA, one strand shown. In short, it runs like this: as §1

Another assay addresses T11, ELF5 (Homo sapiens, UniProt Q9UKW6-2 1-255).
T11 sequence: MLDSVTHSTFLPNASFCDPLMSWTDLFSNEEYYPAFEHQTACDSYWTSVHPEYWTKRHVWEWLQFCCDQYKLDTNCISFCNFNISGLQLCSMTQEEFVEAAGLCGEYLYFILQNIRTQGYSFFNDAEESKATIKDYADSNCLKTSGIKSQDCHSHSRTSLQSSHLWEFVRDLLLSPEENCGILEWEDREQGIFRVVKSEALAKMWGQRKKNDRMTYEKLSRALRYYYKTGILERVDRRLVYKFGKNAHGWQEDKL
Particulars: protein: recombinant; tags: N-terminal GST; dsDNA, one strand shown. In short, it runs like this: as §1

A further assay addresses T12, ETV3 (Homo sapiens, UniProt P41162-2 1-143).
T12 sequence: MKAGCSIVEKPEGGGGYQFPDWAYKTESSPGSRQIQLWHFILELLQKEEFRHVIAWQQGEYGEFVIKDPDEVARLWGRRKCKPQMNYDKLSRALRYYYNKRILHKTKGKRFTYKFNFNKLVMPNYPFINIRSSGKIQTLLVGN
Particulars: protein: recombinant; tags: N-terminal GST; dsDNA, one strand shown. In short, it runs like this:
as §1

In another assay the target is ETV6 (Homo sapiens, UniProt P41212 1-452). Particulars: protein: recombinant; tags: N-terminal GST; dsDNA, one strand shown. In short, it runs like this:
as §1

Sequence of ETV6 (P41212 whole entry): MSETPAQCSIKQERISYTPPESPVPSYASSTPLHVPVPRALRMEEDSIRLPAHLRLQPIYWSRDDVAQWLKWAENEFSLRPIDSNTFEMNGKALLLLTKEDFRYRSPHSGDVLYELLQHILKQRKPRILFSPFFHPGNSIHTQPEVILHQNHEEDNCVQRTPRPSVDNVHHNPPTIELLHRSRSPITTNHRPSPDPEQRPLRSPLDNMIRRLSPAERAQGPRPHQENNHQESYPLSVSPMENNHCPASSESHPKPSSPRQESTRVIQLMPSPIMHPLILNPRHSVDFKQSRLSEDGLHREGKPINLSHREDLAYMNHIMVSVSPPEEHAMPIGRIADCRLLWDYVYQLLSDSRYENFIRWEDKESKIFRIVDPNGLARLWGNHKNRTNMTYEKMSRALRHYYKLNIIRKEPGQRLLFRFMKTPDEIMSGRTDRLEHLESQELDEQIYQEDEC
Sequence of ETV1 (P50549 whole entry): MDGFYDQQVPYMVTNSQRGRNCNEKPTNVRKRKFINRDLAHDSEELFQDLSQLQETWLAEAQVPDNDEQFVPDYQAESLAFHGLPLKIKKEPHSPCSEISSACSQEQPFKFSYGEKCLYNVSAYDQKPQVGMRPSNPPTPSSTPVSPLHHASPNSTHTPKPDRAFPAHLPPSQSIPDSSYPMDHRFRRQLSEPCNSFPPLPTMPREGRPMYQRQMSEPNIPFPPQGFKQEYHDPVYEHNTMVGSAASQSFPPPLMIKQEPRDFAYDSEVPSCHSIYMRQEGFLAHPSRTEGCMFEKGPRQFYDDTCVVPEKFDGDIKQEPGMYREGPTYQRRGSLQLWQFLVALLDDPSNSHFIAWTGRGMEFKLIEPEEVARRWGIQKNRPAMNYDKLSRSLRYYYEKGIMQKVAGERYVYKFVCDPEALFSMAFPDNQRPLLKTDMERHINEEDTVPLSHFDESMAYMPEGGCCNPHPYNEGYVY
Sequence of ETV5 (P41161 whole entry): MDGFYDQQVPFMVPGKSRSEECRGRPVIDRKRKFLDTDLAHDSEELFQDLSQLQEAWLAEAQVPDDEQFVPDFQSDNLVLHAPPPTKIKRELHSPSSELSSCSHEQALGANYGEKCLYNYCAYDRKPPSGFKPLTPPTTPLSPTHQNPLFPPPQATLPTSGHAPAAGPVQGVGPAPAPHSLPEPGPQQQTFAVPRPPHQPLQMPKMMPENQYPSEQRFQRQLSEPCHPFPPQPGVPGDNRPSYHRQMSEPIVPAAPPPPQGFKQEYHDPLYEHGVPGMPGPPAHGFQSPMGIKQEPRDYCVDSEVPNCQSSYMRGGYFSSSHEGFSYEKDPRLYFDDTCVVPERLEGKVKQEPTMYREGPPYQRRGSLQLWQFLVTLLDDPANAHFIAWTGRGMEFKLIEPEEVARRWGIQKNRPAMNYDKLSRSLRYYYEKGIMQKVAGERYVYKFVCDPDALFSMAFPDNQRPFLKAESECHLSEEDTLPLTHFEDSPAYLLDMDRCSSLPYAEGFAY
Sequence of HSF1 (Q00613 whole entry): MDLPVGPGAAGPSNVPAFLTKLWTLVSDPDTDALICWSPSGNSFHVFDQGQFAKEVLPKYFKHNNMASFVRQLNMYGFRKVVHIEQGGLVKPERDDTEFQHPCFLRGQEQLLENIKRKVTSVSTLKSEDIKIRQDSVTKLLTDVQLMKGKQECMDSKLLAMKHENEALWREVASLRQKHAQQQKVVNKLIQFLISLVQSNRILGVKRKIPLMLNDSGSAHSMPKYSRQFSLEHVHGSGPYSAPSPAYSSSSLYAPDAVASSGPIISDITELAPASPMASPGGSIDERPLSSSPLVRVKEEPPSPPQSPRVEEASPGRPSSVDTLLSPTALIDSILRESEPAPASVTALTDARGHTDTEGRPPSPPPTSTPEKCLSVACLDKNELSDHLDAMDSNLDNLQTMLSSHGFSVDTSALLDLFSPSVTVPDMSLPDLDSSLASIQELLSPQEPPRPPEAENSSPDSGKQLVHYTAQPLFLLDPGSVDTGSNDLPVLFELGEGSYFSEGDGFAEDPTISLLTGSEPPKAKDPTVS

For the sequence CTGCTC, the binding signal with FEV is 1.31 fold enrichment (6-mer frequency, TF over GST control); in the assay with ETV5 it was 1.26 fold enrichment (6-mer frequency, TF over GST control); in the assay with HSF1, 1.17 fold enrichment (6-mer frequency, TF over GST control); in the assay with SPIC, 1.39 fold enrichment (6-mer frequency, TF over GST control); with ELF4, 1.29 fold enrichment (6-mer frequency, TF over GST control); with ELK4 it was 1.45 fold enrichment (6-mer frequency, TF over GST control). Further, the binding signal is 1.35 fold enrichment (6-mer frequency, TF over GST control) in the assay with ETV2; 1.18 fold enrichment (6-mer frequency, TF over GST control) with ELF3; 1.22 fold enrichment (6-mer frequency, TF over GST control) with CRX; 1.21 fold enrichment (6-mer frequency, TF over GST control) with ETV1; 1.29 fold enrichment (6-mer frequency, TF over GST control) in the assay with ERF; 1.43 fold enrichment (6-mer frequency, TF over GST control) with ETV3L. The binding signal in the assay with ETS2 is 1.28 fold enrichment (6-mer frequency, TF over GST control); in the assay with SPDEF it was 1.26 fold enrichment (6-mer frequency, TF over GST control); in the assay with ETV7, 1.29 fold enrichment (6-mer frequency, TF over GST control); with ELF5, 1.29 fold enrichment (6-mer frequency, TF over GST control); with ETV3, 1.22 fold enrichment (6-mer frequency, TF over GST control); with ETV6, 1.16 fold enrichment (6-mer frequency, TF over GST control).
